# EWS-Fli inh = EWS/Fli transcriptional activity inhibition; A673 NR0B1-luciferase reporter, viability-normalised; inhibition, % at 12.6 µM; 350,000 tested, 0.67% active;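 active = mean inhibition of at least 50% after viability correction, with every replicate also passing that limit; inconclusive = mean reaches 50% but only one of two replicates passes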;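 note: firefly luciferase signal divided by Alamar Blue viability fluorescence both relative to DMSO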
# esBAF inh = inhibitors of esBAF chromatin remodeling in mouse ES cells; 350,000 tested, 2% active; AID 602393; Bmi1-luciferase knock-in reporter, 24 h; 100% = twice the neutral-well signal; reporter increase, % at 12.5 µM; in the data active = activation above about 40%; inconclusive = no clear call, values can overlap the other calls;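 note: 0% = median of the plate's neutral control wells and 100% = double that signal; a rise in the Bmi1 reporter signal indicates esBAF inhibition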
# MITF TRPM1 HTS = MITF TRPM1 promoter activation in melanoma cells; SK-MEL-5 TRPM1-promoter luciferase, 24 h; % of positive control, neutral wells = 0; activation, % at 12.5 µM; 300,000 tested, 0.75% active;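 active = mean activation of at least 80% with every replicate also reaching 80%; inconclusive = mean reaches 80% but some replicate falls short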;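 note: 0% = neutral control wells and 100% = parthenolide positive control wells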
# PAX8 reporter = inhibitors of PAX8 transcriptional activity in RMG-I cells. inhibition, % at 12.6 µM. RMG-I TPO-luciferase reporter, SteadyGlo, 24 h. 360,000 tested, 1.2% active;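 active = mean replicate inhibition at least 60% with every replicate also reaching 60%; inconclusive = only one of the two criteria is met; inactive = mean below 60% and not all replicates reaching 60%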;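 note: luciferase light reporting Pax8 driven TPO promoter activity; plate controls were median of neutral control wells for no effect and mitoxantrone controls for full effect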
# Wnt act = activators of Wnt/beta-catenin signaling; Wnt/beta-catenin reporter cell assay, activator, plate reader; activation, % at 9.35 µM; 300,000 tested, 1.2% active; in the data active = activation above about 30%, passing the limit was not always enough; inconclusive = no clear call, values can overlap the other calls;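 note: 0% = neutral control wells and 100% = positive control wells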
# MITF TRPM1 inh = reduces MITF-dependent TRPM1 promoter luciferase signal; SK-MEL-5 TRPM1 promoter luciferase, 24 h; 330,000 tested, 0.83% active; inhibition, % at 12.5 µM;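 active = mean inhibition across replicates of 60% or more, whatever share of single replicates reaches that level; inconclusive = some that reach 60%, reason not given; inactive = mean inhibition across replicates below 60%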
# Starred values were filed as active, the others as inactive; ? = inconclusive; / = no result shown; ! = not active in a repeat. Shown are actives, neighbours in structure and some others; about 4% of the full set was active somewhere.
SMILES,EWS-Fli inh,esBAF inh,MITF TRPM1 HTS,PAX8 reporter,Wnt act,MITF TRPM1 inh
C[C@@H]1CCCCO[C@@H](CN(C)Cc2ccc3c(c2)OCO3)[C@H](C)CN([C@H](C)CO)C(=O)c2cc(NS(=O)(=O)c3ccc(Cl)cc3)ccc2O1,15,-10,/,-1,/,/
O=C(N/N=C/C=C/c1ccccc1[N+](=O)[O-])c1cccs1,-14,38,7,-1,/,-6
O=C(COc1ccc(Cl)cc1)Nc1ncc([N+](=O)[O-])s1,-13,/,15,-40,38*,-12
COc1ccc(NC(=O)Nc2ccc3c(c2)C(=O)N([C@@H](C)CO)C[C@@H](C)[C@H](CN(C)Cc2ccc(C(F)(F)F)cc2)O3)cc1,-3,-1,/,91*,/,/
Cc1cc(O)c(C=Nc2ccc(Cl)cn2)c(=O)o1,/,/,-12,/,/,9
CCN1CCN(C2=C(NS(=O)(=O)c3ccc(C)cc3)C(=O)c3ccccc3C2=O)CC1,/,2,-67,20,1,70*
O=C(NC1CCC1)[C@@H]1[C@@H](CO)[C@@H]2Cn3c(ccc(-c4ccccc4)c3=O)[C@@H]2N1CC1CC1,1,/,/,/,/,/
CCOc1ccc(NC(=O)Cc2ccccc2)c([N+](=O)[O-])c1,/,/,-2,-2,/,5
Cc1ccn2c(=O)nc(SCC(=O)c3ccc(Cl)cc3)nc2c1,-37,/,14,-6,7,-14
CC1=CC(C)(C)N(S(=O)(=O)c2ccc(F)cc2)c2ccc(C)cc21,/,-8,-3,/,0,2
COc1ccc(CCn2c(C)cc(C(=O)CCl)c2C)cc1OC,14,/,-43,1,0,44
Cc1ccc2nc(-c3ccc(NC(=O)CSCC(=O)O)cc3)sc2c1,-18,26,103*,-145,72*,-104
Cc1ccc(/C=N/NC(=O)c2c[nH]c3ccccc23)s1,/,59*,69,/,/,-66
CCOc1ccc(C(=O)Nc2cccc(-c3ccc(N4CCOCC4)nn3)c2)cc1OCC,-75,64*,106*,-76,22,-104
O=C(Nc1ccccc1)Nc1ccc2ocnc2c1,-73,57*,3,-120,-1,-1
COc1cc2c(cc1NC(=O)c1cccc(S(=O)(=O)N(C)C)c1)oc1ccccc12,/,/,21,18,41*,-20
Cn1c(SCC(=O)N/N=C/c2cc([N+](=O)[O-])ccc2O)nnc1-c1ccccc1,2,0,-4,-5,1,5
Cc1cc(C)nc(NC(=O)/C=C/c2cccs2)c1,-83,81*,75,/,16,-70
C[C@@H]1CN([C@@H](C)CO)S(=O)(=O)c2ccc(Br)cc2O[C@@H]1CN(C)Cc1ccccc1,8,-4,/,2,/,/
Cc1cccc(N=CC=C2OC(C)(C)C(C)(C)O2)c1,-7,/,16,-8,2,-14
O=C(COC(=O)[C@H](Cc1c[nH]c2ccccc12)NC(=O)c1ccc(Cl)cc1)Nc1ccc2c(c1)OCO2,/,?,11,6,/,-9
O=C1/C(=C/c2ccccc2)CN(C(=O)CCN2CCOCC2)C/C1=C\c1ccccc1,65*,/,/,-19,-25,101*
C#CCN(C[C@@H]1[C@@H](OC(=O)NCc2ccccc2)[C@@H](OC(=O)NCc2ccccc2)CN(C(=O)OC(C)C)N1C(=O)OC(C)C)S(=O)(=O)c1ccc(C)cc1,10,6,/,35,-2,/
O=C(Cc1ccncc1)Nc1ccc2c(c1)[C@H]1C[C@@H](CC(=O)N3CCOCC3)O[C@@H](CO)[C@H]1O2,8,0,/,-2,/,/
C[C@@H]1CCCCO[C@@H](CN(C)C(=O)Nc2ccc(F)cc2)[C@H](C)CN([C@H](C)CO)C(=O)c2cc(NC(=O)NC3CCCCC3)ccc2O1,-8,8,/,59,/,/
SMILES,EWS-Fli inh,esBAF inh,MITF TRPM1 HTS,PAX8 reporter,Wnt act,MITF TRPM1 inh
CCOC(=O)c1c(NC(=O)c2cccs2)sc(CC)c1-c1cccs1,/,-8,12,/,/,-11
Clc1ccc(-c2cc(-c3ccccc3)on2)cc1,-107,21,?,-240,54*,-86
Brc1ccc(-c2noc(CCc3ccccc3)n2)o1,-89,50*,38,-119,14,-37
C[C@@H]1CN([C@H](C)CO)C(=O)c2cc(NS(=O)(=O)c3ccc(Cl)cc3)ccc2O[C@@H](C)CCCCO[C@H]1CN(C)S(=O)(=O)c1ccc(Cl)cc1,15,-1,/,95*,/,/
CN1CCSc2ccc(C(=O)Nc3ccc(Cl)cc3)cc21,-86,/,?,-55,37*,-84
Cn1c(/C=C/c2ccc(Br)cc2)c([N+](=O)[O-])c(=O)n(C)c1=O,-1,12,-32,63*,-4,37
O=C(C[C@@H]1CC[C@H]2[C@@H](COC[C@@H](O)CN2S(=O)(=O)c2ccccc2)O1)NCCN1CCCCC1,-3,-2,/,-10,/,/
O=[N+]([O-])c1ccc(N/N=C\c2cccn2-c2ccccc2)nc1,/,-11,16,/,/,-15
O=c1oc(-c2cccs2)nc2sc3c(c12)CCCCC3,/,43*,?,/,-6,-83
O=C(NC[C@H]1CC[C@@H]2[C@@H](CN2S(=O)(=O)c2ccccc2[N+](=O)[O-])O1)C1CC1,8,/,/,/,/,/
C[C@H](CO)N1C[C@H](C)[C@@H](CN(C)Cc2ccc3c(c2)OCO3)Oc2ccc(NC(=O)Cc3ccccc3)cc2C1=O,/,3,/,16,/,/
Cc1ccc(SCC(=O)NC(=O)NCCC(C)C)c(C)c1,-3,/,7,-5,41*,-7
CC(C)S(=O)(=O)c1cnc(N2CCOCC2)nc1N,0,/,/,14,40*,-1
CC1(C)Cc2c(c(N3CCOCC3)nc3sc4c(NCCN)ncnc4c23)CO1,5,/,-69,-2,-3,70*
CCCNC(=O)N1C[C@H](C)[C@H](OC)CN(C)C(=O)c2cc(NC(=O)C3CCC3)ccc2OC[C@H]1C,4,-4,/,/,/,/
O=C(NCc1cccc2ccccc12)c1cccs1,-76,55*,51,-54,22,-55
C[C@@H]1CCCCO[C@H](CN(C)C(=O)Nc2ccccc2)[C@H](C)CN([C@@H](C)CO)C(=O)c2cc(NC(=O)Nc3cccc4ccccc34)ccc2O1,9,1,/,-11,/,/
Cc1nc(NC(C)C)c2cnn(CCc3ccccc3)c2n1,/,39,98*,/,/,-89
CCN1[C@H](C(=O)NCCc2cn(C)cn2)[C@@H](CO)[C@@H]2Cn3c(ccc(-c4ccncc4)c3=O)[C@@H]21,-5,-8,/,-5,/,/
